A selection: hits, their analogues and other compounds. The true share with any hit is near 10%.
ALDH1A1 inh – ALDH1A1 (human) enzyme inhibition; P00352; Potency, µM (highest dose often 75.3 µM), usual class: inhibitors; Purified ALDH1A1, NADH fluorescence, propionaldehyde substrate; AID 1030; actives 7.3% (n = 220,000)
HPGD inh – inhibitors of human 15-hydroxyprostaglandin dehydrogenase (HPGD) | P15428 | purified HPGD, NADH fluorescence kinetic, PGE2 substrate | Potency, µM, actives largely listed as inhibitors | actives 4.3% (n = 150,000)
Target sequence (P15428 whole entry, looked up): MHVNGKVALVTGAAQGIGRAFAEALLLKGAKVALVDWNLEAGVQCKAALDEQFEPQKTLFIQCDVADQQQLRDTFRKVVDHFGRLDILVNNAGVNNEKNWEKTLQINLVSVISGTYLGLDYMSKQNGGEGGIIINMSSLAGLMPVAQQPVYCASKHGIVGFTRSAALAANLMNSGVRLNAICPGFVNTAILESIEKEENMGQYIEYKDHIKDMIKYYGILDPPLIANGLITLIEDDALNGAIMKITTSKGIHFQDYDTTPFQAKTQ
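20 nM HPGD preincubated 15 min at room temperature with compound in 50 mM Tris-HCl pH 8, 0.01% Tween 20. Started with 1 mM NAD+ and 30 uM prostaglandin E2; NADH fluorescence (360/450 nm) read 5 times over 30-s intervals, last minus first.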
Luc counter – Kinase-Glo luciferase inhibition (counter-screen); Kinase-Glo luciferase, ATP luminescence, 8 min; AID 1379; actives 0.28% (n = 200,000); Q27757; Potency, µM (doses to about 38.3 µM), hits mostly inhibitors; active = well fitted inhibition curve with a large enough effect; inconclusive = small, poorly fitted or top-dose-only effect; note: nearly all actives have a fitted effect of over 60% in size
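Kinase-Glo luciferase light output from ATP and luciferin was measured with 10 uM ATP, within the enzyme's linear range. Buffer: 50 mM imidazole pH 7.2, 50 mM KCl, 7 mM MgCl2, 0.01% Tween 20, 0.05% BSA; luminescence read after 8 min at ambient temperature.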
PNC inhibitor – perinucleolar compartment assembly inhibition; PC3M PTB-GFP, PNC prevalence imaging, 16 h; hits give low values; activity change (PNC), negative = inhibition, % at 10 µM; actives 3.1% (n = 140,000); AID 2417;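 active = readout at or below -70, meaning at least 70% loss of cells showing the perinucleolar compartment, a nuclear body marking cancer cells; inconclusive = readout between -30 and a set limit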
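Read-out is percentage of cells bearing a perinucleolar compartment, from automated 20x imaging of fixed, Hoechst-stained PC3M PTB-GFP cells. Cells were seeded 4 h, then exposed 16 h to compound (23 nl of library stock) in duplicate plates.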
Lamin A splicing – changes lamin A minigene splicing in HeLa cells. Potency, µM (top dose mostly 46.1 µM), actives largely listed as inhibitors. actives 0.01% (n = 200,000). HeLa LMNA splicing GFP/RFP minigene ratio, 48 h; active = well fitted inhibition curve with a large enough effect in the signal ratio, with a control signal flat, not every such curve was filed as active; inconclusive = small, poorly fitted or top-dose-only effect, or effect the other way, or a change in a side signal; the % refers to the signal ratio
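Read-out is the ratio of GFP to DsRed2 object intensity, acquired by 488 nm laser-scanning cytometry on HeLa lamin A-EGFP minigene reporter cells. Compound incubation 48 hrs at 37 °C in Opti-MEM with 2% FBS; DMSO 0.5% final.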
Large screens that a line does not name were inactive. Unless noted, calls come from the whole dose curve; as a rule, active = well fitted inhibition curve with a large enough effect (not every such curve was filed as active); inconclusive = small, poorly fitted or top-dose-only effect, or another doubt; inactive = no such curve, though single readings can be large or run the other way.

CCC(CC)NC(=O)CO/N=C/c1ccccc1OC(F)F	HPGD inh 20µM, Lamin A splicing inconclusive
COc1cccc(CNc2ncnc3onc(-c4ccc(F)cc4)c23)c1	none (no result: ALDH1A1 inh, HPGD inh, Luc counter, PNC inhibitor)
Cc1ccc2nc(NC(=O)c3ccc(Cn4cc(Cl)cn4)o3)sc2c1	ALDH1A1 inh inconclusive, HPGD inh inconclusive, PNC inhibitor -100, Lamin A splicing inconclusive
CC(C)N(C)C1CCN(S(=O)(=O)c2ccc3[nH]c(=O)ccc3c2)CC1	none (no result: ALDH1A1 inh, HPGD inh, Luc counter, PNC inhibitor)
O=C(NCC12CC3CC(CC(C3)C1)C2)c1nn2cccnc2c1Cl	ALDH1A1 inh 15.8µM, HPGD inh 17.8µM
CCc1ccc(NS(=O)(=O)c2ccc3[nH]cc(C(=O)N(C)Cc4ccco4)c(=O)c3c2)cc1	PNC inhibitor -114
O=Cc1ccc(Sc2nnc(-c3ccccc3)o2)c([N+](=O)[O-])c1	ALDH1A1 inh 7.9µM, HPGD inh 14µM, Lamin A splicing inconclusive
CC1(C)O[C@@H]2O[C@H]([C@@H]3COC(C)(C)O3)[C@H](N)[C@H]2O1	none (no result: PNC inhibitor, Lamin A splicing)
CN1CCN(c2ncc3nc(-c4ccc(Cl)cc4)c(=O)n(Cc4ccc(F)cc4)c3n2)CC1	ALDH1A1 inh inconclusive (no result: HPGD inh, Luc counter, PNC inhibitor)
CCc1ccc2c(c1)c1nc(C)sc1n2CC(=O)OC	PNC inhibitor inconclusive
CCOc1ccc(N2C(=O)CC(NCCNc3ccc([N+](=O)[O-])cn3)C2=O)cc1 (stereo not given)	ALDH1A1 inh 0.89µM (no result: HPGD inh, PNC inhibitor)
CCc1ccc2c(c1)c1nnc(NN)nc1n2CC	ALDH1A1 inh 2.8µM, HPGD inh inconclusive, Lamin A splicing inconclusive
O=C(CSc1nc2ccc(NC(=O)CSc3nnnn3Cc3ccccc3)cc2s1)Nc1ccccc1	ALDH1A1 inh 13µM, HPGD inh inconclusive
CCn1nnnc1SCC(=O)Nc1cccc(NC(C)=O)c1	none
CCC(=O)N1c2ccccc2CC1C(=O)NCCCN1CCN(c2cc(C)ccc2C)CC1 (stereo not given)	none (no result: ALDH1A1 inh, HPGD inh, Luc counter, PNC inhibitor)
CCOc1cccc2sc(N(Cc3cccnc3)C(=O)c3ccco3)nc12	none (no result: ALDH1A1 inh, HPGD inh, Luc counter, PNC inhibitor)
O=C(O)/C=C\C(=O)Nc1ccccc1F	ALDH1A1 inh 35µM, PNC inhibitor -119
C[C@@H]1CC[C@H]2C(=O)NC[C@@H](O)CN2[C@@H]1c1ccc(Br)cc1	none (no result: HPGD inh, Luc counter, PNC inhibitor, Lamin A splicing)
COC(=O)C(Cc1ccccc1)NC(=S)NC(=O)c1ccccc1 (stereo not given)	ALDH1A1 inh 8.9µM, Lamin A splicing inconclusive (no result: HPGD inh, PNC inhibitor)
O=C(c1csc2ccccc12)N1CCCCCC1	HPGD inh 0.013µM, Lamin A splicing inconclusive
COC(=O)C1CSc2[nH]c(=O)sc2C1c1ccccc1 (stereo not given)	ALDH1A1 inh 31.6µM
Nc1ccc2ncccc2c1	ALDH1A1 inh inconclusive
COc1ccccc1CNC(=O)Nc1cccs1	ALDH1A1 inh inconclusive, HPGD inh 22µM
O=C(O/N=C\c1ccc(N2CCOCC2)c([N+](=O)[O-])c1)c1ccccc1Cl	ALDH1A1 inh 1.6µM
C/C(=C\C1CCCCC1)C(NC(=O)c1cccnc1)c1ccc(-c2ccccc2)cc1 (stereo not given)	none (no result: PNC inhibitor, Lamin A splicing)
CNc1ncnc2ccc(-c3ccccc3C)cc12	none (no result: HPGD inh, Luc counter, PNC inhibitor)
NC(=O)[C@@H]1CCNc2c(I)cc([N+](=O)[O-])cc2C(=O)N[C@@H](CCC(=O)O)C(=O)N[C@@H](CO)C(=O)N1	Lamin A splicing inconclusive
CSC1(SC2=NCCN2)SC2(NCCN2)S1	ALDH1A1 inh 0.089µM (no result: PNC inhibitor, Lamin A splicing)
COC(=O)C1C(=O)C2=C(CC1C)NC(C)=C(C(=O)OC(C)C)C2c1ccc(C)o1 (stereo not given)	PNC inhibitor inconclusive
CCOC(=O)c1[nH]c2c(c1-c1ccccc1)C(=O)CC(c1ccc(OCC)cc1)C2 (stereo not given)	PNC inhibitor inconclusive
CCOc1ccc2nc(SCC(=O)c3ccc(C)s3)sc2c1	ALDH1A1 inh inconclusive, HPGD inh 14.1µM
CC(C)=NOC[C@@H](O)[C@@H]1O[C@@H]2OC(C)(C)O[C@@H]2[C@H]1O	none (no result: HPGD inh, Luc counter, PNC inhibitor, Lamin A splicing)
O=C(NCc1n[nH]c(=S)n1Cc1ccccc1)c1ccccc1	none (no result: HPGD inh, PNC inhibitor)
CCc1nc(N2CCCCC2)c2oc3ccccc3c2n1	ALDH1A1 inh 13µM, Lamin A splicing inconclusive
COc1ccc(OCCNC(=O)c2ccccc2OCC(=O)N2CCCCC2)cc1	ALDH1A1 inh 3.5µM, PNC inhibitor inconclusive, Lamin A splicing inconclusive
COc1ccc(N2C(=O)CC(Sc3ccccc3C(=O)O)C2=O)c([N+](=O)[O-])c1 (stereo not given)	ALDH1A1 inh 1µM, Lamin A splicing inconclusive (no result: HPGD inh, PNC inhibitor)
